SARS PLP yeast: SARS-CoV PLP inhibition in yeast. S. cerevisiae expressing SARS-CoV PLpro, growth rescue. Potency, µM (doses to about 32.9 µM), for the others: top-dose activity, positive = growth rescue, most hits filed as activators. 330,000 tested, 0.19% active; calls by dose curve; further: potency means the concentration at half of the fitted maximal effect; 0% is about no effect; nearly all actives have a fitted effect of over 55% in size
MARV entry inh: blocks Marburg virus binding to or entry into cells | Marburg virus pseudotyped entry inhibition, cell reporter | Potency, µM (doses to about 37.8 µM), for the others: at the top dose activity change, negative = inhibition, actives largely listed as inhibitors | 300,000 tested, 1.8% active | AID 540276; calls by dose curve; tested in HEK293 cells; further: potency means the concentration at half of the fitted maximal effect; on the % scale 0 is the no-effect control and ±100 the full control effect
HCV inh: inhibitors of hepatitis C virus infection; Huh7.5.1 HCVcc-Cre infection, luciferase reporter, 44 h; 340,000 tested, 3.4% active; Potency, µM (top dose mostly 41.8 µM), without a hit: top-dose activity change, negative = inhibition, actives largely listed as inhibitors; active means well fitted inhibition curve with a large enough effect; inconclusive means small, poorly fitted or top-dose-only effect, or another doubt; inactive means no such curve, though single readings can be large or run the other way; further: potency means the concentration at half of the fitted maximal effect; on the % scale 0 is the no-effect control and ±100 the full control effect
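Reporter virus HCVcc-Cre (~0.5 moi) infects cells exposed to compound; seeding density 1,000 cells/well with 4 h settling beforehand. Luminescence, 15 sec read, taken 44 h post-infection following a 15 min RT substrate incubation.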
LASV entry inh: blocks Lassa virus binding to or entry into cells; Lassa virus pseudotype entry inhibition, cell reporter; Potency, µM (top dose mostly 37.9 µM), without a hit: top-dose activity change, negative = inhibition, usual class: inhibitors; 300,000 tested, 1.2% active; calls by dose curve; tested in HEK293 cells; further: potency means the concentration at half of the fitted maximal effect; on the % scale 0 is the no-effect control and ±100 the full control effect; nearly all actives have a fitted effect of over 50% in size
FMDV inh: foot and mouth disease virus antiviral activity. FMDV antiviral cell-based qHTS. Potency, µM (doses to about 57.9 µM), for inactives: top-dose activity change, negative = inhibition, actives largely listed as inhibitors. 410,000 tested, 1.2% active; calls by dose curve; tested in HEK293T cells; further: read-out not given here; potency means the concentration at half of the fitted maximal effect; on the % scale 0 is the no-effect control and ±100 the full control effect; nearly all actives have a fitted effect of over 45% in size
HCMV inh: inhibitors of human cytomegalovirus; HFF cells, HCMV-luciferase reporter, 72 h; active compounds read low; 410,000 tested, 4.5% active; activity change, negative = inhibition, % at 57.5 µM; in the data active means activity change below about -60%; inconclusive means no clear call, values can overlap the other calls; inactive means above about -39%; further: on the % scale 0 is the no-effect control and ±100 the full control effect
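Compounds were evaluated in HFFs infected with an HCMV luciferase reporter virus (MOI 1 PFU/cell). Luciferase in lysates collected 72 h post infection served as the replication measure.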
* hit, by the source's call; ? = inconclusive; · = no result given; [ ] = another dose, or the depositor's remark. The list is not random: actives were taken first. Their share in the collection is about 8%.

SMILES	SARS PLP yeast	MARV entry inh	HCV inh	LASV entry inh	FMDV inh	HCMV inh
CN(Cc1cccc2ncccc12)C(=O)c1cnn(-c2ncc3c(n2)-c2ccccc2CC3)c1C1CC1	·	·	·	·	28µM*	·
O=c1c2ccccc2nc(/C=C/c2cccc([N+](=O)[O-])c2)n1CCCO	·	-23%	-12%	?	-17%	?
O=C(N/N=C/c1ccc([N+](=O)[O-])s1)c1ccncc1	-4%	?	?	30%[46.1 µM]	-30%	·
CCN(CC(=O)Nc1ccccc1OC)C(=O)c1ccc2[nH]c3c(c2c1)CC(C)CC3 (centres undefined)	3%	·	10µM*	·	?	-6
O=C1/C(=C\c2ccc3c(c2)OCO3)CCC/C1=C/c1ccc2c(c1)OCO2	0%	9%	-5%	8%	3%	-89*
Cc1ncc(S(=O)(=O)c2ccccc2)c(-c2ccccc2)n1	12%	-18%	16%	2%	-18%	-18
Cc1ccc2nc(-c3ccccc3Cl)cc(C(=O)Nc3cc(C)on3)c2c1	-5%	0%	13µM*	-13%	?	-39
O=c1c(-c2ccccc2)nc2cnc(N3CCNCC3)nc2n1Cc1cccs1	·	·	·	·	-12%	·
COc1ccc(C2=NN(C(=O)c3cccs3)C(c3ccccc3OC)C2)cc1OC (centres undefined)	1%	?	10µM*	?	-15%	-38
COc1ccc2c(Sc3ccc(C)cc3)c(C(=O)NCc3ccc(F)cc3)[nH]c2c1	·	?	·	-12%[46.1 µM]	0%	-16
O=C(Nc1ccc(F)c(F)c1)C1CCN(S(=O)(=O)c2cccc3nonc23)CC1	1%	-2%[46.1 µM]	?	-9%	20µM*	-77*
O=C(CSc1c2c(nc3cc(Cl)ccc13)CCCC2)NCCN1CCOCC1	6%	?	-21%	13%[46.1 µM]	?	12
COc1cc(N)c2ncccc2c1Cl	·	-2%[46.1 µM]	-8%	0%[46.1 µM]	-9%	-31
CCC(=O)N1CCc2cc(Br)cc(S(=O)(=O)CCC(=O)NCCOC)c21	-1%	1%	22%	15%	1%	-84*
COc1ccc(OC)c(-c2csc(NC(=O)CSc3ccc([N+](=O)[O-])cc3)n2)c1	-10%	?	10µM*	?	?	-32
Cc1cc(NC(=O)CSc2nccn2-c2cccc(C)c2C)no1	0%	?	11µM*	?	0%	-8
O=C(Nc1ccc2nc(-c3ccccc3)[nH]c2c1)c1ccco1	0%	?	?	?	19%	-67*
O=C(N[C@H](Cc1ccccc1)C(=O)NC1CCCCC1)[C@H]1O[C@@H](n2ccc(=O)[nH]c2=O)[C@H](O)[C@@H]1O	·	·	·	·	·	12
COc1ccc(NC(=O)CSc2c3c(nc4ccccc24)CCC3)c(OC)c1	-20%	2.2µM*	-20%	-15%[46.1 µM]	?	19
Cc1ncc(N=Nc2ccccc2)c(-c2ccccc2)n1	3%	2%	10µM*	-3%	-25%	-4
CC(C)=CCN1C(=O)[C@]2(O[C@H](COc3ccccc3)CC3=CCCC32)c2c(Br)cccc21 (some centres undefined)	·	-17%[14.2 µM]	·	·	·	·
Cc1ccc(NC(=S)NCc2ccc3c(c2)OCO3)cc1C	-37%	-1%	8%	6%	44%	11
Cc1ccc(-c2cc(C(=O)N3N=C(C(F)F)CC3(O)C(F)F)c3ccccc3n2)cc1C (centres undefined)	-38%	-26%	?	5%	16%	-89*
COc1ccc2c(c1)C(=O)[C@@H](OC(=O)NS(=O)(=O)c1ccc(F)cc1)[C@H](c1ccc(OC)c(Br)c1)O2	·	82%[14.2 µM]	·	?	·	·
COc1ccccc1-n1c(/C=C/c2ccccn2)nc2ccccc2c1=O	0%	?	?	?	?	-101*
SMILES	SARS PLP yeast	MARV entry inh	HCV inh	LASV entry inh	FMDV inh	HCMV inh
CC(=O)c1ccc(NC(=O)CN2C(=O)NC(C)(C3CCCCC3)C2=O)cc1 (centres undefined)	-9%	·	-5%	·	-9%	46
CCN(CC)/N=N/C1=C2C(C)=CC(C)=NC2N=N1 (centres undefined)	·	11%	·	·	·	·
O=C(O)c1ccc2c(c1)N(Cc1cccc(F)c1)C(=O)CS2	3%	·	14%	·	-12%	-100*
CCOC(=O)c1c(NC(=O)c2cc(-c3ccc(Cl)s3)nc3ccccc23)sc(C(N)=O)c1C	-6%	5%	9%	0%	-6%	-25
CCN(CC(O)CON=C1c2ccccc2-c2ccccc21)S(=O)(=O)c1ccc(Cl)cc1 (centres undefined)	-11%	?	10µM*	1%	-28%	-31
O=C(NCC(=O)N1CCN(Cc2c(F)cccc2Cl)CC1)c1cccc(Cl)c1	2%	?	?	-7%	-23%	-21
CCC(=C(c1ccc(O)cc1)c1ccc(OCCN(C)C)cc1)c1ccccc1	·	·	·	·	-20%	-12
Cc1cccc(C)c1OCc1cc(C(=O)N(Cc2c(C)nn(C)c2C)C2CC2)no1	-5%	·	10µM*	·	20µM*	0
Cc1ccc(C)c(C(=O)COC(=O)c2cc([N+](=O)[O-])ccc2N2CCOCC2)c1	2%	1%	?	12%	-26%	-19
O=C(COc1ccc2oc3c(c2c1)CCCC3)Nc1ccc(Br)cc1	·	19%[46.1 µM]	·	-1%[46.1 µM]	-15%	?
COc1cc(F)ccc1-c1cc(C(=O)Nc2ccc(C)c(NS(C)(=O)=O)c2)[nH]n1	·	·	·	·	25µM*	-38
CN(C)CCCN(C(=O)C1=COCCO1)c1nc2ccc(Br)cc2s1	-6%	?	13µM*	-20%[46.1 µM]	-5%	6
CC1(C)Cc2ccccc2-c2nnc(SCC(=O)Nc3nc4ccccc4s3)n21	4%	-27%	-2%	1%	?	-83*
CC(=O)c1ccc2noc(-c3ccccc3)c2c1	-2%	-3%[46.1 µM]	?	-2%[46.1 µM]	-3%	-27
CCOC(=O)c1[nH]c(C)c(CCC(=O)Nc2ccc(C(C)=O)cc2)c1C	·	·	·	-6%[46.1 µM]	-6%	7
COC(=O)c1cc(C(=O)OC)cc(N2C(=O)CC(NNC(=O)c3ccccc3Br)C2=O)c1 (centres undefined)	1%	14%	0%	6%	29%	33
O=C(CSc1nc2ccccc2[nH]1)Nc1ccccc1F	-17%	5%	10%	-5%	·	-100*
Cc1ncc2c(c1CNC(=O)CN1CCCC1)CCN(C(=O)c1ccc(F)cc1F)C2	·	·	·	·	1%	·
Nc1c(Br)cc(Br)c2c1C(=O)c1c(cccc1S(=O)(=O)O)C2=O	·	20%[46.1 µM]	8%	-11%[46.1 µM]	-17%	-23
Cc1c(C(=O)NCCN2CCC(c3ccccc3)CC2)cnn1-c1nccc(-c2cccs2)n1	·	·	·	·	-10%	·
COc1cc(C(C)=O)ccc1OCC(=O)Nc1ccc(Cl)c(S(=O)(=O)N2CCOCC2)c1	5%	·	13µM*	·	20µM*	65
CCOc1ccccc1CNC(=O)Cc1ccc(NC(=O)N2CCCCc3ccccc32)cc1	·	·	·	4.5µM*	-17%	28

Source: PubChem
